# B1: usp_38_diff_out_16_109_175 (protein)
# chain: SAQAEADRAFAEAAIANFRSLAADARARLARLEARGASPEVLAAYADLAATATAAAAALEAALAAGEDLRAAANAAWDAVGAAAARAARLLQEEVRRRSA
# B2: usp_38_diff_out_16_109_178 (protein)
# chain: SAEDEANVEYAKAVIENLEKLAEEAEAELKRLQARGASAEVLAAYQKLADLAKEAAERLKKALAEGKDLRAIADEEWDRVGAAAAEAAELRQQEVRARSA
# B3: usp_38_diff_out_16_109_173 (protein)
# chain: SQQAEGDRLFAEAAAANFRSLAEDAEAALARAKERGASPEVLAALQDLADTAKAAADTIEKTIADGGDLRATTDAQWDAVGAAAARADAIRRAEARARSD
# B4: usp_38_diff_out_16_109_183 (protein)
# chain: SADEEAARLLAEASIKNFRNLAKEAQAALAKAQARGASADVLAALQDLADTAKAAAERIEKAIKEGKDLLAVTNAEWDAVGAAAARARELREAETRARSA
# B5: usp_38_diff_out_16_109_177 (protein)
# chain: SAQEEADREYAEAVIKNLKELAKEAKERLKKLEEKGASEEVLKAYKELAETAKKAAERLEKALKAGEDLRKIADEEWDKVGAAAAKAAEILREEVRKKSE
# B6: usp_38_diff_out_16_109_179 (protein)
# chain: SAQAEADRAFAEAAIANFEALAADAEAELARLKARGASPEVLAAYQALADTARAAAAALRAALAAGEDLRAATNAKWDEVGAKAAEAAELRRAEVRRRSA
# B7: usp_38_diff_out_16_109_185 (protein)
# chain: AAQREADRALAEAAIANFRALAAEARARAAALRARGAPQAVIDAYDDLAATADAAAAALEAALAAGEDLRAAVDREWDAVGAAAAAAEALRRAATAARSA
# B8: usp_38_diff_out_16_109_176 (protein)
# chain: SAQAEADRAFAEAVVANLRALAEDAEARLARLEARGASPAVLAAYRDLADTARAAAAALEEAIAAGEDLRAIANAQWDRVGAAAARAADLLRAEVDARSA
# B9: usp_38_diff_out_16_109_171 (protein)
# chain: SADEEADRLLAEAAIRNLRALAEAAEAELEKLEARGASPEVLAAYRDLAELARRAAEEIERALEEGRDLRETTDREWDRVGAAAARAAELRRAEARRRSA
# B10: usp_38_diff_out_16_109_184 (protein)
# chain: SADEEADRLLAEASIKNFRDLSKDARAEAERLKARGASQAVIDAYNELAKTAEAAAEEIEKALEAGEDLRAVTDAQWDKVGAAAKKANDLRRAEARARTA
# B11: usp_38_diff_out_16_109_182 (protein)
# chain: AAEEEAARLLAEASIANFEALAEEARAQLAKAQARGASPEVLAALQDLADTARAAAAAIRRALEAGEDLRAVTDAQWDAVGAAAARANRLREAETDARSA
# B12: usp_38_diff_out_16_109_172 (protein)
# chain: SADAEADRLLAEAAIENLRALAEEARRELERLEAKGASEEVLAAYRALAETAEAAAATIEAALAAGKDIRATTDAQWDAVGAAAARASELREAEARARSA
# B13: usp_38_diff_out_16_109_180 (protein)
# chain: SAEAEADKAYAEAVIANLEALAKAAEAELKKLKARGASPEVLAAYQALRDTAKAAAATLKAALAAGEDLRAIADAQWDAVGAAAAAAAALRRAEVAARSA
# B14: usp_38_diff_out_16_109_174 (protein)
# chain: SAQEEADREYALAVIENLKKLAKEAEEELKKLKARGASEEVLKAYEELAKTAKEAAKALEEALKAGEDLRAIANEKWDEVGKKAAEAAELLREEVRRRSA
# B15: usp_38_diff_out_16_109_186 (protein)
# chain: SEQAESDRLLAEAAIANFKALAADARAEAARLKAKGASQAVIDAYNALADTATAAAAALEAALAAGEDLRATLDAQWDAVGAAAAAARDLREAETAARSA
# B16: usp_38_diff_out_16_109_181 (protein)
# chain: SAEEEAAREYAEAAVANFRALAADAEARLARLEARGASPEVLAAYRDLAATARAAAAALEAAIAAGEDLRAAADAQWDAVGAAAARAAEIRRAEVRRRSA
# Molecular target: T1, USP38, Q8NB14
# T1 chain: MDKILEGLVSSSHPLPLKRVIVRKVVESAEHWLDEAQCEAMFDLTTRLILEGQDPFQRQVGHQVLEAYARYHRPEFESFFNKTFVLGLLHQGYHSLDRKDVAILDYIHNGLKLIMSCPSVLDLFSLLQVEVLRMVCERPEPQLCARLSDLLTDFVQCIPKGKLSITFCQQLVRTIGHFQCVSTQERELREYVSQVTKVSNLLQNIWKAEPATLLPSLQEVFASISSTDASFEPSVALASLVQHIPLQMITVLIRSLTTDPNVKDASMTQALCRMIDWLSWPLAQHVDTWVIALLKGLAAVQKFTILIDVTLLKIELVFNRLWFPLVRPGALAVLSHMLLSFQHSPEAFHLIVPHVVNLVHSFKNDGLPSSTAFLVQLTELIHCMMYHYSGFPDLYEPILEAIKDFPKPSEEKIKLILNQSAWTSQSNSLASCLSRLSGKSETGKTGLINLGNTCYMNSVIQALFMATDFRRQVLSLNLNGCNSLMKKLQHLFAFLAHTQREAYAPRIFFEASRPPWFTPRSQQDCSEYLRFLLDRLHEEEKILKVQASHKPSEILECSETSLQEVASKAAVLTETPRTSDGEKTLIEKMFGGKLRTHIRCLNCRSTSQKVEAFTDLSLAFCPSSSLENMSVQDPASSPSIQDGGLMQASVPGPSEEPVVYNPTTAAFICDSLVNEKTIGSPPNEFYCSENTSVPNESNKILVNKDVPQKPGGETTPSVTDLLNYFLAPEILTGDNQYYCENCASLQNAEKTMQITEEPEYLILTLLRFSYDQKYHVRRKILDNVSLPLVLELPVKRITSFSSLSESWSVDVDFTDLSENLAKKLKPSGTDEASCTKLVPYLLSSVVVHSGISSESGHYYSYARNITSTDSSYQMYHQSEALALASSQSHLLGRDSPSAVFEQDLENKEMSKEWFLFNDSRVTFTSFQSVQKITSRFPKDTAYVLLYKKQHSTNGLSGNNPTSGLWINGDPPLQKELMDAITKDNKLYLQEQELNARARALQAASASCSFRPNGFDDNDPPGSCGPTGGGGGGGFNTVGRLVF
# Experiment: median log2 fold change of GCK-ALFA target abundance (FLAG IP / Myc IP barcode read proportion) (log2 ratio); each designed protein is fused to an ALFA-tag nanobody in HEK293 cells to bring the named protein to FLAG-tagged glucokinase (GCK); Myc marks an untargeted standard; higher = target protein stabilised (more abundant)
# Conditions: target protein: 3xFLAG-MCP-GCK-ALFA reporter; HEK293 landing pad (RPLP)
# How it was run: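 HEK293 landing-pad cells received a recombined binder library fused to the ALFA nanobody and were induced with 2 μg mL^−1 doxycycline, then transfected with a plasmid encoding a FLAG-tagged target and a Myc-tagged standard. Lysates were collected after 48 h for anti-FLAG and anti-Myc immunoprecipitation, and the circular RNA barcodes were reverse transcribed, amplified and sequenced. Target abundance for each binder is the median log2 ratio of FLAG to Myc barcode read proportions. Barcodes had to reach a proportion of at least 10^−7 in both replicates, each binder needed at least 3 barcodes per replicate, a pseudocount of 10^−6 was applied, and the two replicates were pooled.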
row,Binder,median log2 fold change
1,B1,-0.756
2,B2,0.375
3,B3,-0.0935
4,B4,-0.397
5,B5,0.0634
6,B6,-0.0762
7,B7,-0.358
8,B8,0.125
9,B9,-0.352
10,B10,-0.0394
11,B11,0.0957
12,B12,-0.0926
13,B13,-0.191
14,B14,-0.105
15,B15,0.0614
16,B16,-0.515
